# Experimental data published in PubChem BioAssay (NCI).
# About 83,000 compounds went through this panel and 20% of them were active in at least one assay; those are over-represented in the sample as a whole.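 Compound tested at a single concentration for 48 hours in 96-well plates; a percent growth value below 10 was scored as active.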 Unmarked numbers belong to inactive results. The source made the active and inactive calls.
# Assays:
# Experiment in all cases: NCI-60 one-dose screen, 48 h (100 = growth as untreated, 0 = no growth, -100 = all killed)
# Settings in all cases: 10 µM unless noted
# [1] = test system: SK-MEL-2 melanoma
# [2] = test system: EKVX NSCLC
# [3] = test system: SN12C renal
# [4] = test system: UO-31 renal
# [5] = test system: TK-10 renal
# [6] = test system: ACHN renal
# [7] = test system: CAKI-1 renal
# [8] = test system: A498 renal
# [9] = test system: CCRF-CEM leukemia
# [10] = test system: MOLT-4 leukemia
SMILES,growth [1],growth [2],growth [3],growth [4],growth [5],growth [6],growth [7],growth [8],growth [9],growth [10]
CCOC(=O)c1cnn(CC(C)O)c1NC(=O)NCc1ccccc1C(F)(F)F (stereo not given),76.6%,98.1%,99%,87.1%,80.9%,98.3%,86.4%,108%,114%,76%
COc1ccc(CNc2ccc3nc(NC(=O)CN4CCCCCC4)sc3c2)cc1,85.4%,80.1%,87.3%,80.6%,117%,89.8%,85.2%,90.3%,58.6%,61.1%
COc1ccc(Nc2ncc(C#N)c(NCCCNC(=O)C3CCC3)n2)cc1,80.6%,87.3%,35.3%,11.1%,41.4%,48.1%,26.3%,52.8%,45.5%,34.7%
COc1cc(/C=C/C(=O)c2cccc(-n3cc(-c4ccc(Cl)cc4)[nH]c3=O)c2)ccc1O,58.5%,68.7%,46.4%,31.2%,104%,60.4%,37.2%,106%,19.5%,24.2%
COc1cc(Cc2cc(-c3ccccc3)nn(Cc3ccccc3)c2=O)cc(OC)c1OC,38.4%,14.7%,40.9%,21.6%,45.2%,27.9%,44.4%,51.1%,34.8%,5.01% (active)
Cc1ccc(OCCOCCOCCOc2ccc(C)n(O)c2=S)c(=S)n1O,57%,24.9%,28.7%,42%,64%,44.6%,31.7%,52.5%,11.2%,10.7%
O=C1/C(=C/c2ccccn2)SC(=S)N1N1CCOCC1,89.8%,90.6%,93.6%,71.9%,98.5%,99.5%,92.6%,102%,84.2%,101%
C#CCOc1cccc(Nc2ncnc3cc(NC(=O)CCl)ccc23)c1,-55.3% (active),-49.1% (active),-83.5% (active),-88.7% (active),-85% (active),-84.1% (active),-57.7% (active),-25.6% (active),-46.9% (active),-35.4% (active)
O=C(OCc1ccc2c(Cl)cc(Cl)c(O)c2n1)N1CCN(C(=O)c2cc3ccccc3[nH]2)CC1,27.2%,23.5%,28.1%,4.4% (active),42.6%,11.6%,17.1%,14.2%,21%,20.5%
CN(C)CCCNC(=O)c1cncnc1Nc1ccc2c(ccn2Cc2cccc(F)c2)c1,107%,96.6%,84.9%,71.5%,103%,102%,83.7%,32.7%,67%,72%
Cc1cccc(NC(=O)N/C(N)=N/c2nc3ccccc3s2)c1,33%,49.6%,43.9%,38.6%,59%,38.7%,25%,-3.86% (active),21.4%,35.7%
COCCn1cc(-c2csc(-c3c[nH]c4ccc(F)cc34)n2)c2cccnc21,25.3%,38%,66.7%,38.4%,33.1%,41.9%,45.3%,9.07% (active),20.1%,14.2%
O=C(Cn1nc(-c2cccc3ccccc23)ccc1=O)NCc1cccc(Cl)c1,59.2% [50 µM],21% [50 µM],46.4% [50 µM],15.3% [50 µM],40.7% [50 µM],28.9% [50 µM],40.2% [50 µM],26.8% [50 µM],43.9% [50 µM],20.5% [50 µM]
Cc1ccccc1N1CCN(C(=S)c2ccccc2)CC1,85%,96.1%,96.6%,82.1%,108%,106%,75.3%,101%,114%,106%
Cc1nc2sc(C(=O)Nc3cccc(Cl)c3C)c(N)c2cc1C(=O)/C=C/c1ccccc1,33.8%,43.9%,-55.6% (active),-60.1% (active),-12.9% (active),3.93% (active),-62.1% (active),-6.27% (active),8.78% (active),16.8%
CS(=O)/C(C#N)=C\C=C\c1cccc(Cl)c1 (stereo not given),31.9%,38.9%,19.9%,21.4%,35%,3.18% (active),20.5%,12.1%,2.45% (active),7.07% (active)
Cn1c(=O)c2[nH]c(SC/C(=N/O)c3ccc(Br)cc3)nc2n(C)c1=O,33.6%,43.2%,17%,4.1% (active),-30.6% (active),-58.4% (active),-45.3% (active),-80% (active),83.9%,94.7%
NCCCNc1nc2ccccc2c2c(=O)c3cc(Cl)ccc3sc12,41%,57.4%,-66.5% (active),-71.7% (active),24.3%,-37.2% (active),22.1%,70.2%,-28.5% (active),-61.8% (active)
O=C(/C=C/C12c3ccccc3C(c3ccccc31)C1C(=O)NC(=O)C12)c1ccc(Cl)cc1Cl (stereo not given),-2.62% (active),36.4%,9.38% (active),32.4%,22.4%,28.2%,25.5%,35.7%,-8.25% (active),-0.49% (active)
CN(C)Cc1cc(C(C)(C)C)cc(Br)c1O,113%,96.8%,105%,98%,100%,108%,91.6%,90.6%,116%,110%
c1ccc2cc(Cn3cc(CSc4nc5ccccc5s4)nn3)ccc2c1,90.6%,101%,94.5%,77.6%,102%,99.3%,83.3%,97.3%,97.2%,96.4%
COc1ccc2cc(-c3nc4ccc(C)cn4c3NCc3ccco3)c(=O)[nH]c2c1,105%,55.9%,76.1%,47.8%,71%,45.4%,50.8%,43.8%,62.3%,52.7%
C=C1C(=O)O[C@H]2[C@H]1CC/C(CNC(=O)Cc1c[nH]c3ccccc13)=C\CC[C@@]1(C)O[C@@H]21,33.5%,79.3%,13.9%,34.9%,-35.9% (active),3.84% (active),14.7%,41.2%,-35.9% (active),-4.65% (active)
N#Cc1c(-c2cccc(Cl)c2)cc(-c2cccnc2)[nH]c1=O,79.7%,100%,82.6%,64.3%,127%,89%,72.8%,101%,71.5%,72.1%
O=S(=O)(Nc1ccc2ccccc2c1)c1ccc(-c2cnc(C3CC3)o2)cc1,40.2%,41.9%,44.9%,42.5%,61.9%,36.2%,28.9%,3.93% (active),10.7%,20.2%
C=C1C(=O)O[C@H]2[C@H]1CC/C(COC(=O)NCc1ccc(Cn3c(=O)sn(-c4ccccc4)c3=O)cc1)=C\CC[C@@]1(C)O[C@@H]21,49.6%,77.1%,33.9%,66.6%,4.49% (active),29.6%,15.6%,127%,-9.16% (active),-5.87% (active)
COc1ccc(/C=N/NC(=O)Cn2c(-c3ccc(S(C)(=O)=O)cc3)nc3ccccc32)cc1,107%,97%,99.9%,75.9%,109%,105%,93%,95%,106%,141%
